Screening results (PubChem BioAssay)
MEKK2wt PB1 HTS – modulators of MEK5 binding to wildtype MEKK2, primary screen, biochemical, multiplex bead flow cytometry, Alexa488-MEK5; Mitogen-activated protein kinase kinase kinase 2 (Homo sapiens), Q9Y2U5; Alexa488-MEK5 binding to MEKK2 WT; actives lie on both sides; binding response (% of control), % at 10 µM; 290,000 tested, 1.1% active; AID 1531, 2009; in the data active = binding response below about 67% or above about 130%
MEKK2 mut-MEK5 – MEK5 binding signal on mutant MEKK2 PB1, primary screen, biochemical, multiplex bead flow cytometry, Alexa488-MEK5; Alexa488-MEK5 binding to MEKK2 mutant; percent response, % at 10 µM; 290,000 tested, 0.35% active; in the data active = percent response above about 24%, passing the limit was not always enough
MEKK3 PB1 HTS – modulators of MEKK3-MEK5 PB1 binding, primary screen, biochemical, wildtype MEKK3, multiplex bead flow cytometry, Alexa488-MEK5 | Mitogen-activated protein kinase kinase kinase 3 (Homo sapiens), Q99759 | bead-based flow cytometry, Alexa488-MEK5 binding to MEKK3; actives lie on both sides; 0 = blocked by unlabeled MEK5, 100 = vehicle | binding response (% of control), % at 10 µM | 290,000 tested, 1.4% active | AID 1529, 2009;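 active = binding response more than 3 SD above or below the average of its plate-row segment, actives on both sides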;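 also: Alexa488 bead fluorescence after subtracting the streptavidin-only scavenger bead signal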
Target sequence (Q99759 whole entry, looked up): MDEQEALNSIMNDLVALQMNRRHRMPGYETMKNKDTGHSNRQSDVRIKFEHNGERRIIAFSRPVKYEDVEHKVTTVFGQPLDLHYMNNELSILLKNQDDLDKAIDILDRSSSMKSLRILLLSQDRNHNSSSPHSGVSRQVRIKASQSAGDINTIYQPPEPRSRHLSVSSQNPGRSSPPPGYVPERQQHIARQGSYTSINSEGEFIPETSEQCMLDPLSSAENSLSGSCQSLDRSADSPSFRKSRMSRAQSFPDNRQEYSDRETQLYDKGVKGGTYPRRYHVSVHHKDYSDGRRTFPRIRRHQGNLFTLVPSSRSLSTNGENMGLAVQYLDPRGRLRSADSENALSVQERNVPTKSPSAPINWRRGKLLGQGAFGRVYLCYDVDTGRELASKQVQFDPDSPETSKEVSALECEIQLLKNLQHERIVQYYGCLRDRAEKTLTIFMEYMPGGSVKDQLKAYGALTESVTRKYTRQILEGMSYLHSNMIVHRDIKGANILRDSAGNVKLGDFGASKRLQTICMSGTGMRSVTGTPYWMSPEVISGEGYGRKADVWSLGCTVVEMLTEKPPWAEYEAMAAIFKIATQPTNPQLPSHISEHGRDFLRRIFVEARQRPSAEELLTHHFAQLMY
SKN-1 block – suppressors of acrylamide-induced Pgst-4::GFP reporter in worms, primary screen, SKN-1 inhibitor project, whole organism, uHTS, GFP/RFP fluorescence ratio, strain VP596; C. elegans VP596 Pgst-4::GFP/RFP ratio, 24 h; inhibition, % at 21.8 µM; 360,000 tested, 0.49% active; AID 624304, 2012;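 active = interference check ratio from 0.5 to 1.5 plus GFP to RFP signal ratio inhibition reaching or exceeding a fixed threshold, cut at about 30% in these data, passing the limit was not always enough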
NRP1-CendR mod – modulators of CendR peptide binding to NRP-1, primary screen, biochemical, fluorescence polarization, uHTS. 360,000 tested, 0.85% active. FAM-RPARPAR peptide binding to NRP-1. AID 602438, 2012. inhibition, % at 25 µM;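 active = inhibition or corrected inhibition above about 18%, plus a signal ratio from 0.5 to 1.5, limit read from the data, passing the limit was not always enough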
MEKK2wt confirm – modulators of MEK5 binding to wildtype MEKK2, confirmation, biochemical, single concentration, multiplex bead flow cytometry | shares compounds with MEKK3 PB1 HTS | Alexa488-MEK5 binding to MEKK2 WT; actives lie on both sides | binding response (% of control), % at 10 µM | 5,900 tested, 2.4% active | AID 1892, 2009; in the data active = binding response below about 16% or above about 210%; inactive = in between
MEKK2mut-MEK5 – mutant MEKK2 PB1-MEK5 binding signal retest – biochemical, single concentration, multiplex bead flow cytometry, confirmation; shares compounds with MEKK3 PB1 HTS; Alexa488-MEK5 binding to MEKK2 mutant; percent response, % at 10 µM; 5,900 tested, 2% active; in the data active = percent response mostly above about 71%, no sharp cut-off; inactive = mostly below about 38%;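 also: higher means compound restores mutant binding toward wildtype level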
MEKK3-MEK5 inh – MEKK3 wild-type PB1 binding to MEK5, inhibitors, confirmation, biochemical, bead multiplex flow cytometry, single concentration, wildtype. shares compounds with MEKK3 PB1 HTS. Alexa488-MEK5 binding to MEKK3; stronger effect = lower value. binding response (% of control), % at 10 µM. 5,900 tested, 1.8% active;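 active = binding response below 72% of control, or above a set upper limit, though filed actives all read lower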;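 also: 100% = DMSO only wells and 0% = binding blocked by excess unlabeled MEK5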
Numbers without * were called inactive; / = no result given; [ ] = another dose, or the depositor's remark. The list is not random: actives were taken first. Their share in the collection is about 3.2%.

SMILES	MEKK2wt PB1 HTS	MEKK2 mut-MEK5	MEKK3 PB1 HTS	SKN-1 block	NRP1-CendR mod	MEKK2wt confirm	MEKK2mut-MEK5	MEKK3-MEK5 inh
O=C(NCCO)C(=O)NCC1OCCCN1S(=O)(=O)c1cc(F)ccc1F (stereo not drawn)	108	6	102	8	10	/	/	/
CCCS(=O)(=O)N1CCCC(C(=O)NC2CCCC(C)C2C)C1 (stereo not drawn)	/	/	/	5	0	/	/	/
Cc1ccc(N/C=C/c2onc(C)c2[N+](=O)[O-])cc1	33*[inhibitor]	-13	37*[inhibitor]	0	-38	97	-4	100
Cn1ncc(Br)c1C(=O)N1CCCCCC1	113	9	106	-6	8	/	/	/
O=C(/C=C/c1ccccc1[N+](=O)[O-])N1CCN(c2ccc(F)cc2)CC1	98	1	101	13	7	/	/	/
CCCCC(CC)Cn1c(O)c(/C=C2\C=NN=C2c2ccccc2)sc1=S (stereo not drawn)	103	0	136*	7	-7	108	-1	102
Fc1ccc2nncc(SCc3ccccc3Cl)c2c1	/	/	/	29	-7	/	/	/
C#CCOCCOCCOCCNc1nc(N2CCN(C(=O)[C@H]([C@@H](C)CC)n3cc([C@@H](N)Cc4ccc(O)cc4)nn3)CC2)nc(N2CCN(C(=O)[C@H](CCCCN)n3cc([C@@H](N)C(C)CC)nn3)CC2)n1 (stereo partly drawn)	176*	48	117	-6	7	137	17	103
CCN1C(=O)N(CC)C2C1N(CO)C(=O)N2CO (stereo not drawn)	117	1	129*	-5	4	98	1	99
CCOC(=O)C1=CCC(c2ccc(C#N)cc2)N(S(=O)(=O)c2ccc(C)cc2)C1 (stereo not drawn)	/	/	/	-2	10	/	/	/
O=C(CN(Cc1ccco1)C(=O)c1cccc(Cl)c1)Nc1c(Cl)cc(Cl)cc1Cl	117	4	122*	4	10	102	3	104
COc1ccc(C[C@H]2CN3C(=NC[C@H]3Cc3ccccc3)N2CCNC(=O)c2ccc(C)c(Br)c2)cc1	154*	27*	105	7	6	176	26	105
CC[n+]1c(/C=C2\Sc3ccccc3N2C)ccc2cccc(C)c21	/	76*	47*[inhibitor]	63	-77	41	-21	83
CCOc1cccc2sc(N(CCN(CC)CC)C(=O)c3ccc(S(=O)(=O)N4CCCC4)cc3)nc12	128	16	104	-1	-5	/	/	/
Cc1cc(Nc2ccc(C)c(C)c2)c2ccccc2n1	106	4	91	28	3	/	/	/
O=C(NNc1ccc(C2CCCCC2)cc1)C(O)(c1ccccc1)c1cccs1 (stereo not drawn)	94	0	105	7	-14	/	/	/
Cc1c(-c2ccccc2)c(-c2ccc(OCCN(C)C)cc2)n2ccccc12	/	/	/	13	-57	/	/	/
O=C(OCc1ccccc1)N(CCCCN(CCCNCc1ccccc1)C(=O)OCc1ccccc1)CCCNCc1ccccc1	/	/	/	1	0	/	/	/
Cc1ccc2c(c1)C(=C(C#N)C#N)CCN2	/	/	/	33	-101	/	/	/
N#Cc1c(NC(=O)CSc2nc(N)cc(=O)[nH]2)sc2c1CCCC2	2.0*[inhibitor]	-13	1.0*[inhibitor]	-2	1	95	1	101
C/C(=N\Nc1nc2ccccc2[nH]1)c1cc2ccccc2o1	140*	6	137*	-5	10	127	10	99
COC(=O)c1ccc(CSc2nnc(-c3ccc4c(c3)OCO4)n2-c2ccccc2)o1	109	4	131*	3	0	104	3	105
COc1ccc(-c2cnc(C(O)c3ccc(C(C)(C)C)cc3)[nH]2)cc1 (stereo not drawn)	/	/	/	11	-9	/	/	/
COc1ccc(CCN2C(=O)C(Oc3ccccc3C)C2c2ccc3c(c2)OCO3)cc1OC (stereo not drawn)	100	3	100	-3	-4	/	/	/
NC(=O)CSc1nnc(-c2ccccc2Br)n1-c1cccc(C(F)(F)F)c1	101	-1	139*	5	-12	104	-4	102
SMILES	MEKK2wt PB1 HTS	MEKK2 mut-MEK5	MEKK3 PB1 HTS	SKN-1 block	NRP1-CendR mod	MEKK2wt confirm	MEKK2mut-MEK5	MEKK3-MEK5 inh
CCN(CC)CCN(C(=O)c1ccc2c(c1)CCCC2)c1nc2ccc(F)cc2s1	154*	8	108	3	4	136	10	105
Cc1cc(N/N=C2/CCCc3ccccc32)nc2ccccc12	160*	28	108	8	3	154	28	109
Cn1c(Cn2cnc([N+](=O)[O-])n2)nnc1SCC(=O)Nc1ccccc1	110	1	144*	-3	4	106	0	105
COc1cc([C@H]2c3c(cc(OC)c(O)c3OC)C[C@@H](CO)[C@@H]2CO[C@@H]2O[C@H](CO)[C@@H](O)[C@H](O)[C@H]2O)cc(OC)c1O	/	/	/	12	8	/	/	/
CCOc1ccccc1NC(=O)C(OC(=O)c1ccccc1)c1ccccc1 (stereo not drawn)	106	1	130*	7	-13	95	-5	100
Cc1nc(NC(=O)C2CCCC2)sc1Cc1ccc2c(c1)OCO2	109	1	107	8	-3	/	/	/
CC(=O)c1ccc(N2Cc3ccccc3/C2=N\C(=O)Nc2ccc(Cl)cc2)cc1	96	-1	98	9	3	/	/	/
COc1ccc(N2CCN(C(=O)CN(c3ccccc3)S(=O)(=O)c3ccc(OC)cc3)CC2)cc1	105	7	104	4	-15	/	/	/
Fc1cc(Cl)c(OCc2noc(-c3ccsc3)n2)c(Cl)c1	107	5	107	-15	-10	/	/	/
COc1ccc(S(=O)(=O)N2CCC[C@H]2C(=O)N2CCC[C@H]2C(=O)NCc2ccncc2)cc1C	/	/	/	8	11	/	/	/
CCCCNC(=S)N/N=C1\C(=O)c2cccc3cccc1c23	74	-5	71*[inhibitor]	15	-10	97	-3	97
CS(=O)(=O)c1ccc(CNC(=O)[C@]2(C(F)(F)F)C[C@H](CCc3ccccc3)CCCO2)cc1	86	-6	81*[inhibitor]	6	-9	93	-8	95
Cc1cc(N/N=C/c2ccccc2O)c2ccccc2n1	186*	14	108	18	-11	135	14	102
CC(=O)Nc1ccc(NC(=O)C(C)Sc2nnc(-c3ccc4c(c3)OCO4)o2)cc1 (stereo not drawn)	/	/	/	-6	-4	/	/	/
